High-throughput results as filed in PubChem BioAssay.
tim23-1 inh = growth inhibitors of tim23-1 mutant yeast, primary screen, luminescence, uHTS; S. cerevisiae tim23-1 growth, BacTiter-Glo luminescence, 24 h; inhibition, % at 20 µM; actives 1.3% (n = 330,000); AID 463212, 2010;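 active means growth inhibition of the mutant yeast at or above 50%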;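 further: temperature-sensitive mutant grown at 25 °C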
TIM10 inh = growth inhibitors of isogenic TIM10 control yeast, primary screen, counter-screen for tim10-1 yeast inhibitor project, luminescence, uHTS. actives 1.4% (n = 330,000). inhibition, % at 10 µM. AID 463195, 2010. S. cerevisiae TIM10 strain growth, BacTiter-Glo luminescence, 24 h;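 active means inhibition of 40% or more at the single tested concentration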;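 further: wild-type TIM10 isogenic control strain grown at permissive 25 °C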
NALP1 inh = NALP1 inflammasome inhibitors in reconstituted yeast, colorimetric, S. cerevisiae, triplicate retest; AID 2071, 2009; S. cerevisiae NALP1/ASC/caspase-1 growth, X-gal OD620, 72 h; actives 0.61% (n = 280,000); inhibition, % at 10 µM; in the data active means inhibition mostly above about 24%, no sharp cut-off; inactive means mostly below about 32%
tim10-1 inh = growth inhibitors of tim10-1 mutant yeast, primary screen, luminescence, uHTS; S. cerevisiae tim10-1 ts strain growth, BacTiter-Glo, 24 h; inhibition, % at 20 µM; actives 2.2% (n = 330,000); AID 463190, 2010;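 active means inhibition of at least 40%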;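 further: mutant grown at 25 °C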
SKKanGAS inh = S. pyogenes SKKanGAS growth inhibitors in kanamycin, primary screen, streptokinase expression inhibitor project, SKKanGAS strain, BacTiter-Glo luminescence; 6 h; AID 1662, 2009; actives 1.3% (n = 300,000); inhibition, % at 7.5 µM;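 active means mean replicate score, as percent of positive control median, at least 50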;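 further: strain carries kanamycin resistance gene driven by streptokinase promoter and grows in 40 µg/ml kanamycin; loss of luminescence reflects streptokinase promoter inhibition or plain growth inhibition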
NLRP3 yeast inh = NALP3 inflammasome inhibitors in reconstituted yeast, primary screen, luminescence, uHTS. AID 2825, 2010. inhibition, % at 10 µM. actives 0.39% (n = 330,000). Yeast reconstituted NLRP3/ASC/caspase-1, beta-gal luminescence, 24 h;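 active means inhibition of 50% or more; inactive means inhibition below 50%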
tim10-1 conf = growth inhibitors of tim10-1 mutant yeast, confirmation, single concentration, luminescence, S. cerevisiae. shares compounds with tim10-1 inh. S. cerevisiae tim10-1 ts strain growth, BacTiter-Glo, 24 h. AID 463213, 2010. actives 56% (n = 7,400). inhibition, % at 20 µM;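 active means inhibition of yeast growth at or above a set limit in either of two repeat tests at 20 µM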;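 further: tim10-1 mutant grown at permissive 25 °C to find synthetic lethal compounds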
Hits are given with their value; 0 = inactive; - = no result shown. In the library only some 4.9% were active in any assay of this set; here they are far more common.

SMILES | tim23-1 inh | TIM10 inh | NALP1 inh | tim10-1 inh | SKKanGAS inh | NLRP3 yeast inh | tim10-1 conf
CC(C(=O)O)n1nc(-c2ccccc2)c2ccccc21 (stereo not given) | 0 | 0 | 0 | 0 | 0 | 0 | -
Cc1nn(-c2cccc(Cl)c2)c2c1C(c1cccnc1)C(C#N)=C(N)O2 (stereo not given) | 0 | 0 | 0 | 41 | 0 | 0 | 31
COc1ccccc1NC(=O)C(C)OC(=O)C(C)SCC(=O)Nc1ccc(C)cc1 (stereo not given) | 0 | 0 | - | 0 | - | 0 | -
O=C(NNC(=S)Nc1ccc(Br)cc1)c1ccccc1Br | 0 | 0 | 0 | 46.0 | 0 | 0 | 0
CCCC(=O)C1=C(O)C(C(=O)OC)C(C)(C)CC1=Nc1ccc(N)cc1 (stereo not given) | 0 | 0 | 0 | 42 | 0 | 0 | 0
COc1ccc(-c2cn(-c3ccc(OC)cc3)c3[n+]2-c2ccccc2CC3)cc1 | 0 | 0 | 0 | 53 | 0 | 0 | 40
CC1CCCCN1C(=O)C1CCN(c2nc(-c3ccccc3)nc3c2CCC3)CC1 (stereo not given) | 0 | 0 | 0 | 56.4 | 0 | 0 | 0
CCC(=O)Nc1nc2c(s1)COc1ccccc1-2 | 0 | 0 | 0 | 0 | 0 | 0 | -
COc1ccccc1CN(C(=O)c1cnccn1)C(C(=O)NC1CCCCC1)c1cc(OC)c(OC)c(OC)c1 (stereo not given) | 0 | 0 | 0 | 0 | 0 | 0 | -
CNc1nnc(-c2ccc(N(C)C)cc2)s1 | 0 | 0 | 0 | 0 | - | 0 | -
C(=C\c1ccccc1)/CSc1nnc(-c2ccccc2)n1Cc1ccco1 | 0 | 0 | 0 | 44 | 0 | 0 | 0
O=C(Nc1cccc(-c2cnc3ccccc3n2)c1)c1ccco1 | 0 | 0 | 0 | 0 | 0 | 0 | -
Cc1nc(NCC(c2ccccc2)N(C)C)c2c(C)c(C)sc2n1 (stereo not given) | 0 | 0 | 0 | 0 | 0 | 0 | -
CN=C(Nc1cc(Cl)ccc1Cl)SC1CC(=O)N(c2ccc(C(=O)OC)cc2)C1=O (stereo not given) | 0 | 0 | - | 44 | 52 | 0 | 42
Cc1ccccc1NC(=S)N1CCC(C(=O)c2ccc(F)cc2)CC1 | 0 | 0 | 0 | 42 | 0 | 0 | 0
COc1cc(NC(=O)CN2C(=O)C(C)N(c3ccc(C)cc3)C2=O)cc(OC)c1 (stereo not given) | 0 | 0 | - | 0 | 0 | 0 | -
Cc1ccccc1N1CCN(C2CCCN(C(=O)c3csc(C(C)C)n3)C2)CC1 (stereo not given) | 0 | 0 | 0 | 0 | 0 | 0 | -
COc1ccc(-c2nc3n(c(=O)c2C#N)CCS3)cc1 | 0 | 0 | 0 | 45 | 0 | 0 | 0
O=C(Nc1nc(-c2cc(F)ccc2F)cs1)C1=COCCO1 | 0 | 0 | - | 46 | 0 | 0 | 0
O=C(C[n+]1ccccn1)c1ccccc1 | 0 | 0 | 0 | 0 | 0 | 0 | -
CC(C)(C)n1nnnc1C(c1ccccc1F)N(Cc1ccco1)CC1CCCO1 (stereo not given) | 0 | 0 | 0 | 41.0 | 0 | 0 | 0
CCOc1ccccc1NC(=S)NCCc1ccccc1 | 0 | 0 | 0 | 42 | 0 | 0 | 0
Cn1c(=O)n(C/C=C/c2ccccc2)c(=O)c2c1nc1n2CCCN1c1ccc(F)cc1 | 0 | 0 | 0 | 46 | 0 | 0 | 0
CCOc1ccc(S(=O)(=O)N2CCCCC2)cc1NC(=O)CCNC(=O)c1ccco1 | 0 | 0 | - | 0 | - | 0 | -
Cc1ccc2c(CN3CCN(S(=O)(=O)/C=C/c4ccccc4)CC3)cc(=O)oc2c1 | 0 | 0 | 0 | 40 | 0 | 0 | 36
SMILES | tim23-1 inh | TIM10 inh | NALP1 inh | tim10-1 inh | SKKanGAS inh | NLRP3 yeast inh | tim10-1 conf
COc1ccc(C(=O)NC(=O)COC(=O)CCS(=O)(=O)c2ccc(C)cc2)cc1 | 0 | 0 | - | 0 | - | 0 | -
COCCCNc1nc2nonc2nc1N(C)CC1CCCN1C (stereo not given) | 0 | 0 | 0 | 0 | 0 | 0 | -
Cc1ccc2cc(NC(=O)c3ccccc3C)ccc2n1 | 0 | 0 | 0 | 0 | 0 | 0 | -
O=C(COC(=O)C1CCC1)Nc1ccccc1Sc1ccccc1 | 0 | 0 | 0 | 0 | 0 | 0 | -
O=c1[nH]c2ccc(S(=O)(=O)N3CCCCC3)cc2[nH]1 | 0 | 0 | 0 | 0 | 0 | 0 | -
O=S(=O)(c1ccc2[nH]ccc2c1)N1CCCCCC1 | 0 | 0 | 0 | 44 | 0 | 0 | 0
O=C(N/N=C/c1ccc(O)cc1)NC12CC3CC(CC(C3)C1)C2 | 0 | 0 | 0 | 50 | 0 | 0 | 35
COc1ccccc1N1CCN(C2CCCN(S(=O)(=O)c3ccccc3)C2)CC1 (stereo not given) | 0 | 0 | 0 | 0 | 0 | 0 | -
CCN(CC(=O)NCc1cccs1)C(=O)c1ccc(-c2cccc(C(F)(F)F)c2)o1 | 0 | 0 | - | 0 | 0 | 0 | -
CCOc1ccc(C(=O)NCC(=O)N2CCC3CCCCC3C2)cc1OCC (stereo not given) | 0 | 0 | 0 | 0 | 0 | 0 | -
CCC1CN(C(=O)NCc2ccc(F)cc2)c2cc(C)ccc2O1 (stereo not given) | 0 | 0 | 0 | 41 | 0 | 0 | 0
O=C(Nc1ncnc2sc3c(c12)CCCCC3)c1ccc(F)cc1 | 0 | 0 | 0 | 45 | 0 | 0 | 32
COC(=O)C1=C(C)N(Cc2ccccc2)C(=NCc2ccccc2)N[C@H]1c1cccc(F)c1 | 0 | 0 | 0 | 0 | 0 | 0 | -
Cc1ccc(/C=C/C(=O)N2CC(C)CC(C)C2)o1 (stereo not given) | 0 | 0 | 0 | 43 | 0 | 0 | 0
CCN(CC)S(=O)(=O)c1ccc(N2CCCC2)c(NS(=O)(=O)c2ccc(F)cc2)c1 | 0 | 0 | 0 | 40 | 0 | 0 | 0
O=C(CNC(=S)N(Cc1ccccc1)Cc1ccccc1F)NCCc1ccccc1 | 0 | 0 | 0 | 41 | 0 | 0 | 0
CCC(C)c1ccc(C(C)NC(=S)NCc2ccc(F)cc2)cc1 (stereo not given) | 0 | 0 | 0 | 44 | 0 | 0 | 0
COc1ccc(-c2csc3ncn(-c4ccc(C)cc4)c(=O)c23)cc1OC | 0 | 0 | 0 | 0 | 0 | 0 | -
O=C(CSC(=S)N1CCCCC1)N1N=CCC1c1ccccc1 (stereo not given) | 0 | 0 | 0 | 41 | 0 | 0 | 32
COc1ccccc1NC(CC(=O)c1ccccc1)C(=O)OCC(=O)c1ccc(Br)cc1 (stereo not given) | 0 | 0 | 0 | 45 | 0 | 0 | 37
O=C(NCC(c1ccco1)N1CCCC1)c1cc2ccccc2s1 (stereo not given) | 0 | 0 | - | 0 | - | 0 | -
CCOc1ccc(NC(=O)CC(Cc2cc(C)cc(C)c2)C(=O)O)cc1 (stereo not given) | 0 | 0 | 0 | 0 | 0 | 0 | -
COc1ccc(-c2cc(C(=O)N3CCN(c4ccccc4OC)CC3)no2)cc1OC | 0 | 0 | 0 | 0 | 0 | 0 | -
O=C(NCCCN1CCOCC1)c1cccc(S(=O)(=O)Nc2ccccc2Cl)c1 | 0 | 0 | 0 | 0 | 0 | 0 | -
CC(C)[C@H]1COCCS(=O)(=O)N1Cc1ccccc1 | 0 | 0 | - | 0 | 0 | 0 | -
